Laboratory results: PubChem BioAssay AID449762 (Southern Research Specialized Biocontainment Screening …, 2010)
The whole screen tested about 330,000 compounds, of which about 1,900 (0.58%) were called active. Inconclusive results (about 4%) are left out. Cut-off read from the data, not from the text of the source: inconclusive = inhibition above about 70% without an active follow-up result; inactive = below that. The list is a sample of the results. Potency and affinity values are given separately.

test: M. tuberculosis growth inhibition, HTS (AID 449762);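 note: bacterial growth assessed after seven days of incubation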; settings: M. tuberculosis H37Rv growth inhibition, 7H9 media; at 25 µM; active compounds read high

Structure (SMILES)	inhibition
COc1cccc(C(=O)c2c[nH]c(C(=O)NCCCN(C)C)c2)c1	-4.05% (inactive)
COCCn1c(CN2CCN(C(=O)c3ccco3)CC2)nc2c1c(=O)n(C)c(=O)n2C	13% (inactive)
CC(=O)c1ccc(OC(=O)COc2ccccc2)cc1	-5.04% (inactive)
NS(=O)(=O)c1ccc(NC(=O)CSc2ncnc3ccccc23)cc1	0.11% (inactive)
CC(Sc1nnc(NC2CC2)s1)C(=O)Nc1ccc(S(N)(=O)=O)cc1 (stereo not given)	8.95% (inactive)
O=C(CSc1nnc(NC2CCCCC2)s1)Nc1ccc2c(c1)C(=O)c1ccccc1C2=O	4.12% (inactive)
CCN1CCN(c2nc3c(c(=O)[nH]c(=O)n3C)n2CCCc2ccccc2)CC1	-0.19% (inactive)
COc1cc(C(C)=O)ccc1OCC(O)CN1CCN(S(=O)(=O)c2ccccc2)CC1 (stereo not given)	-10.5% (inactive)
CCOC(=O)c1cc(C)nc(SC)c1C#N	6.64% (inactive)
C#CCSc1nc(C)cc(C(=O)OCC)c1C#N	1.67% (inactive)
CCOC(=O)[C@@H]1[C@H]2COc3ccc(Br)cc3[C@@H]2N2C(=O)N(c3ccc(C)cc3)C(=O)[C@@]12C	-3.24% (inactive)
CN(Cc1cnn(C)c1)C(=O)CC1C(=O)NCCN1Cc1cccc(Oc2ccccc2)c1 (stereo not given)	3.24% (inactive)
Cc1sc2nc(C(C)C)nc(SCC(=O)NC3CC3)c2c1C	0.27% (inactive)
Cc1c(C(=O)CN2CCCC(C)(C)C2)c2ccccc2n1C	5.6% (inactive)
CCOc1cc(CNCCCN2CCOCC2)ccc1OCC(=O)Nc1cccc2ccccc12	6.81% (inactive)
COc1cc(CNCCCN2CCOCC2)ccc1OCC(=O)Nc1cccc(C(F)(F)F)c1	0.14% (inactive)
Cc1ccc(S(=O)(=O)N2CCOCC2)c(C)c1NS(C)(=O)=O	-0.81% (inactive)
CCN(C(=O)COc1cc(OC)ccc1C(C)=O)C1CCS(=O)(=O)C1 (stereo not given)	0.77% (inactive)
CCc1noc(C)c1C(=O)NNC(=O)COc1cc(C)ccc1C	0.9% (inactive)
Cc1ccc(NC(=O)CCS(=O)(=O)c2cccc3nonc23)cc1	13.6% (inactive)
CCc1cccc(NC(=O)CCS(=O)(=O)c2cccc3nonc23)c1	57.8% (inactive)
O=c1c(/C=N/OCc2ccc(Cl)cc2Cl)c[nH]n1-c1cccc(Cl)n1	34.5% (inactive)
O=c1c(C=Nc2ccc(Cl)cc2)c[nH]n1-c1cccc(Cl)n1	0.34% (inactive)
Cc1nc2c(C(F)(F)F)cccc2c2c1CCS2	0.87% (inactive)
Cc1cccc(NC(=O)C2CCCN(S(=O)(=O)c3c(C)nn(C)c3C)C2)c1 (stereo not given)	-8.6% (inactive)
